# Structures can show the parent of a compound that is named as a salt. ± gives the standard deviation of the averaged measurements.
# System: A549
# Assay: relative viability (normalised to negative control = 1, bortezomib = 0) (fraction); higher = less cytotoxic
# Settings: inflammatory serum-free RHB-A with cytokines + LPS, 5 d + 24 h CellTiter-Blue
# [1] = compound 30 nM, GSK126 pretreatment: 5 uM GSK126
# [2] = compound 30 nM, GSK126 pretreatment: none (vehicle)
# [3] = compound 300 nM, GSK126 pretreatment: 5 uM GSK126
# [4] = compound 300 nM, GSK126 pretreatment: none (vehicle)
Structure (SMILES),relative viability [1],relative viability [2],relative viability [3],relative viability [4]
Cc1[nH]c(/C=C2\C(=O)Nc3ccc(S(=O)(=O)N(C)c4cccc(Cl)c4)cc32)c(C)c1C(=O)N1CCN(C)CC1,0.89 ± 0.053,0.887 ± 0.099,1.03 ± 0.01,1.03 ± 0.01
Cc1ccc(NC(=O)c2ccc(CN3CCN(C)CC3)cc2)cc1Nc1nc(-c2cccnc2)cs1 [Masitinib(AB1010)],0.802 ± 0.1,0.761 ± 0.1,0.841 ± 0.11,0.979 ± 0.091
C[C@@H](Oc1cc(-n2cnc3ccc(CN4CCN(C)CC4)cc32)sc1C(N)=O)c1ccccc1C(F)(F)F,0.481 ± 0.028,0.326 ± 0.05,0.517 ± 0.02,0.363 ± 0.072
COc1ccc(-c2cc3c(C)nc(N)nc3n(C3CCC(OCCO)CC3)c2=O)cn1 (configuration not stated),0.617 ± 0.071,0.634 ± 0.063,0.0912 ± 0.017,0.087 ± 0.014
C=CC(=O)Nc1cccc(Oc2nc(Nc3ccc(N4CCN(C)CC4)cc3)ncc2Cl)c1,0.802 ± 0.067,0.82 ± 0.095,0.132 ± 0.07,0.0677 ± 0.014
Nc1nc(N)c2nc(-c3cccc(O)c3)c(-c3cccc(O)c3)nc2n1,0.719 ± 0.028,0.683 ± 0.014,0.664 ± 0.14,0.776 ± 0.075
O=C(O)C1(C(=O)O)CCC1.[NH2-].[NH2-].[Pt+2] [Carboplatin],0.75 ± 0.042,0.748 ± 0.059,0.742 ± 0.048,0.812 ± 0.0056
CNC(=O)c1ccccc1Sc1ccc2c(/C=C/c3ccccn3)n[nH]c2c1,0.898 ± 0.013,0.875 ± 0.039,0.835 ± 0.13,0.891 ± 0.063
COc1cc([C@@H]2c3cc4c(cc3[C@@H](O[C@@H]3O[C@@H]5CO[C@@H](c6cccs6)O[C@H]5[C@H](O)[C@H]3O)[C@H]3COC(=O)[C@H]23)OCO4)cc(OC)c1O [Teniposide],0.861 ± 0.062,0.777 ± 0.076,0.685 ± 0.037,0.544 ± 0.072
c1cncc(CN2CCC(n3ncc4c(N5CCOCC5)nc(-c5ccc6[nH]ccc6c5)nc43)CC2)c1,0.861 ± 0.099,0.896 ± 0.11,0.73 ± 0.14,0.761 ± 0.073
Cn1c(=O)n(-c2ccc(C(C)(C)C#N)cc2)c2c3cc(-c4cnc5ccccc5c4)ccc3ncc21,0.581 ± 0.063,0.624 ± 0.034,0.209 ± 0.0083,0.21 ± 0.0091
Cc1cnc(NC(=O)Nc2cc(Br)c(C)cc2OC[C@@H]2CNCCO2)cn1,0.539 ± 0.03,0.607 ± 0.081,0.414 ± 0.05,0.338 ± 0.028
O=C(NC1CCNCC1)c1n[nH]cc1NC(=O)c1c(Cl)cccc1Cl,0.969 ± 0.17,0.924 ± 0.074,0.0464 ± 0.029,0.136 ± 0.057
C=CC(=O)N1CCC[C@@H](n2nc(-c3ccc(Oc4ccccc4)cc3)c3c(N)ncnc32)C1,0.769 ± 0.14,0.718 ± 0.11,0.429 ± 0.02,0.41 ± 0.048
O=C(CCBr)N1CCN(C(=O)CCBr)CC1 [Pipobroman],0.735 ± 0.045,0.705 ± 0.026,0.725 ± 0.096,0.822 ± 0.12
Clc1ccc(C(c2ccccc2Cl)C(Cl)Cl)cc1 (configuration not stated),0.827 ± 0.1,0.804 ± 0.093,0.832 ± 0.16,0.983 ± 0.12
CC(C)C[C@H](NC(=O)[C@H](CCc1ccccc1)NC(=O)CN1CCOCC1)C(=O)N[C@@H](Cc1ccccc1)C(=O)N[C@@H](CC(C)C)C(=O)[C@@]1(C)CO1 [Carfilzomib],-0.00043 ± 0.0042,0.0294 ± 0.0064,-0.00389 ± 0.00043,-0.00499 ± 0.0011
CC(=O)Nc1nc(C)c(-c2ccc(Cl)c(S(=O)(=O)NCCO)c2)s1,0.61 ± 0.047,0.678 ± 0.015,0.487 ± 0.16,0.712 ± 0.052
CN(C)/N=N/c1[nH]cnc1C(N)=O [Dacarbazine],0.931 ± 0.18,0.992 ± 0.11,1.05 ± 0.11,1.07 ± 0.031
O=C1NC(=O)/C(=C/c2ccc3c(c2)OC(F)(F)O3)S1,0.939 ± 0.15,0.969 ± 0.17,1.01 ± 0.14,0.968 ± 0.092
Cc1c(CN2CCN(C(=O)[C@H](C)O)CC2)sc2c(N3CCOCC3)nc(-c3cnc(N)nc3)nc12,0.678 ± 0.048,0.754 ± 0.063,0.15 ± 0.033,0.172 ± 0.013
O=C(c1ccc(/C=C/c2n[nH]c3ccccc23)cc1)N1CCNCC1,0.843 ± 0.022,0.862 ± 0.046,0.957 ± 0.065,1.04 ± 0.091
COc1cccc2cc(-c3nc(C4CCC(C(=O)O)CC4)n4ncnc(N)c34)[nH]c12 (configuration not stated),0.815 ± 0.016,0.797 ± 0.045,0.588 ± 0.07,0.718 ± 0.055
CCN(CC)CCNC(=O)c1c(C)[nH]c(/C=C2\C(=O)Nc3ccc(F)cc32)c1C [Sunitinib; Sunitinib Malate; Sunitinib (free base)],0.842 ± 0.03,0.832 ± 0.046,0.896 ± 0.067,0.939 ± 0.097
Cc1[nH]nc2ccc(-c3cncc(OC[C@@H](N)Cc4ccccc4)c3)cc12,0.871 ± 0.14,0.766 ± 0.094,0.17 ± 0.011,0.273 ± 0.056
CC(=O)O[C@@]12CO[C@@H]1C[C@H](O)[C@@]1(C)C(=O)[C@H](O)C3=C(C)[C@@H](OC(=O)[C@H](O)[C@@H](NC(=O)OC(C)(C)C)c4ccccc4)C[C@@](O)([C@@H](OC(=O)c4ccccc4)[C@H]21)C3(C)C [Docetaxel],0.491 ± 0.058,0.349 ± 0.015,0.583 ± 0.053,0.429 ± 0.011
Cc1ccc(NC(=O)c2ccc(CN3CCN(C)CC3)cc2)cc1Nc1nccc(-c2cccnc2)n1,0.902 ± 0.12,0.867 ± 0.096,0.976 ± 0.13,1 ± 0.093

Structure (SMILES),relative viability [1],relative viability [2],relative viability [3],relative viability [4]
CS(=O)(=O)OCCCCOS(C)(=O)=O [Busulfan],0.889 ± 0.017,0.865 ± 0.038,0.916 ± 0.067,0.893 ± 0.024
COc1cc(Nc2ncc(F)c(Nc3ccc4c(n3)N(COP(=O)(O)O)C(=O)C(C)(C)O4)n2)cc(OC)c1OC,0.929 ± 0.03,0.888 ± 0.056,0.952 ± 0.013,0.983 ± 0.067
CN(N=O)C(=O)N[C@@H]1[C@@H](O)[C@H](O)[C@@H](CO)O[C@@H]1O [Streptozocin],0.985 ± 0.071,0.903 ± 0.13,1.01 ± 0.15,1.08 ± 0.088
CS(=O)(=O)CCNCc1ccc(-c2ccc3ncnc(Nc4ccc(OCc5cccc(F)c5)c(Cl)c4)c3c2)o1 [Lapatinib ditosylate; Lapatinib; Lapatinib Ditosylate],0.811 ± 0.091,0.826 ± 0.083,0.594 ± 0.11,0.562 ± 0.057
C=CC(=O)Nc1cc2c(Nc3ccc(F)c(Cl)c3)ncnc2cc1OCCCN1CCOCC1 [CI-1033(Canertinib)],0.602 ± 0.014,0.595 ± 0.017,0.483 ± 0.028,0.502 ± 0.028
COc1cc(Nc2ncc(F)c(Nc3ccc4c(n3)NC(=O)C(C)(C)O4)n2)cc(OC)c1OC [R406(free base); R406],0.92 ± 0.13,0.896 ± 0.067,1.23 ± 0.096,1.22 ± 0.087
Nc1nc(Cl)nc2c1ncn2[C@H]1C[C@H](O)[C@@H](CO)O1 [Cladribine],0.723 ± 0.12,0.729 ± 0.099,0.386 ± 0.1,0.305 ± 0.075
Cc1cc(Nc2nc(N[C@@H](C)c3ccc(F)cc3)c(C#N)cc2F)n[nH]1,1.23 ± 0.055,1.16 ± 0.11,0.269 ± 0.021,0.309 ± 0.027
Nc1cc(C(F)(F)F)c(-c2cc(N3CCOCC3)nc(N3CCOCC3)n2)cn1,0.85 ± 0.082,0.771 ± 0.058,0.664 ± 0.064,0.751 ± 0.052
CCCNC(=O)Nc1ccc(Oc2ncnc3cc(OC)c(OC)cc23)cc1Cl,0.713 ± 0.055,0.752 ± 0.01,0.775 ± 0.19,0.895 ± 0.087
C[S+]([O-])c1ccc(-c2nc(-c3ccc(F)cc3)c(-c3ccncc3)[nH]2)cc1 (configuration not stated),1.03 ± 0.22,0.902 ± 0.11,1.3 ± 0.14,1.14 ± 0.13
CC(C)c1cnn2c(NCc3ccccc3)cc(NCCCCCCN)nc12 [BS-181 hydrochloride],0.804 ± 0.083,0.821 ± 0.11,0.853 ± 0.063,0.895 ± 0.049
CC(=O)O[C@]1(C(C)=O)CC[C@H]2[C@@H]3C=C(C)C4=CC(=O)CC[C@]4(C)[C@H]3CC[C@@]21C [Megestrol acetate],1.35 ± 0.04,1.21 ± 0.14,1.48 ± 0.078,1.55 ± 0.085
N#CC(=C(/N)Sc1ccccc1N)/C(C#N)=C(/N)Sc1ccccc1N,0.835 ± 0.084,0.825 ± 0.11,0.61 ± 0.084,0.684 ± 0.12
C[C@]12CC[C@@H]3c4ccc(O)cc4C[C@@H](CCCCCCCCC[S+]([O-])CCCC(F)(F)C(F)(F)F)[C@H]3[C@@H]1CC[C@@H]2O (some centres not stated) [Fulvestrant],0.901 ± 0.098,0.836 ± 0.039,0.85 ± 0.065,0.855 ± 0.024
CC(C)(C#N)c1cc(Cn2cncn2)cc(C(C)(C)C#N)c1 [Anastrozole; Arimidex],0.743 ± 0.051,0.792 ± 0.039,0.804 ± 0.086,0.896 ± 0.04
CCCCC(=O)OCC(=O)[C@]1(O)Cc2c(O)c3c(c(O)c2[C@@H](O[C@H]2C[C@H](NC(=O)C(F)(F)F)[C@H](O)[C@H](C)O2)C1)C(=O)c1c(OC)cccc1C3=O [Valrubicin],0.989 ± 0.055,1.01 ± 0.042,0.899 ± 0.027,0.879 ± 0.041
CC[C@H](CO)Nc1nc(NCc2ccccc2)c2ncn(C(C)C)c2n1 [ROSCOVITINE; Roscovitine(CYC202); Roscovitine],0.929 ± 0.16,0.873 ± 0.12,0.963 ± 0.063,0.902 ± 0.088
COc1cc2nccc(Oc3ccc(NC(=O)Nc4cc(C)on4)c(Cl)c3)c2cc1OC [AV-951(Tivozanib)],0.919 ± 0.12,0.927 ± 0.12,1.1 ± 0.11,1.18 ± 0.18
Nc1nc(Cl)nc2c1ncn2[C@@H]1O[C@H](CO)[C@@H](O)[C@@H]1F [Clofarabine],0.74 ± 0.12,0.693 ± 0.026,0.28 ± 0.047,0.256 ± 0.027
Cc1ccc(Nc2nccc(N(C)c3ccc4c(C)n(C)nc4c3)n2)cc1S(N)(=O)=O [Pazopanib Hydrochloride],0.972 ± 0.12,0.935 ± 0.081,1.11 ± 0.096,1.09 ± 0.12
CCN(CC)CCCC(C)Nc1c2ccc(Cl)cc2nc2ccc(OC)cc12 (configuration not stated),0.836 ± 0.066,0.847 ± 0.051,1.02 ± 0.091,1.02 ± 0.11
O=c1[nH]cc(F)c(=O)[nH]1 [5-Fluorouracil; Fluorouracil],0.96 ± 0.07,0.911 ± 0.063,0.865 ± 0.13,0.924 ± 0.026
CNC(=O)CN1CCC(Oc2cc3c(Nc4cccc(Cl)c4F)ncnc3cc2OC)CC1,0.536 ± 0.14,0.525 ± 0.058,0.346 ± 0.075,0.375 ± 0.024
C/C=C1\NC(=O)[C@H]2CSSCC/C=C/[C@H](CC(=O)N[C@H](C(C)C)C(=O)N2)OC(=O)[C@H](C(C)C)NC1=O [Depsipeptide],0.00208 ± 0.0052,0.00595 ± 0.0056,-0.0034 ± 0.0005,-0.00514 ± 0.00076
CO[C@H]1C[C@@H]2CC[C@@H](C)[C@@](O)(O2)C(=O)C(=O)N2CCCC[C@H]2C(=O)O[C@H]([C@H](C)C[C@@H]2CC[C@@H](O)[C@H](OC)C2)CC(=O)[C@H](C)/C=C(\C)[C@@H](O)[C@@H](OC)C(=O)[C@H](C)C[C@H](C)/C=C/C=C/C=C/1C [Sirolimus; RAPAMYCIN; Rapamycin(Sirolimus); Rapamycin],0.576 ± 0.08,0.588 ± 0.064,0.552 ± 0.066,0.558 ± 0.07

# Reference: the supplement of paper PMC6279402
